Measurements from the supplement of paper PMC6555819.

Columns and labels:
Assay in all cases: PBM binding z-score (relative to random genomic background probes); higher = stronger binding; sequences stand for … in GC…GCGATTGACAGCGTAGAATGAAGG
[1] = tested on: FXR:RXRa (NR concentration 270 nM, RXRa partner concentration 90 nM)
How it was run: (§1)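 Antibodies against each partner of ligand-free nuclear receptor dimers (one per run) detected binding on custom Agilent 4×180K protein-binding microarrays after 1 h incubation. The double-stranded probes had 34-nt variable regions carrying direct-repeat seeds, single-nucleotide variants, half-site ablations and random human genomic background sequences. Binding z-scores, from regression-normalized fluorescence, use the random background probes as reference.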

[2] = tested on: LXRa:RXRa (NR concentration 270 nM, RXRa partner concentration 90 nM)
How it was run: as §1

[3] = tested on: LXRa homodimer (NR concentration 270 nM)
How it was run: as §1

[4] = tested on: LXRb:RXRa (NR concentration 270 nM, RXRa partner concentration 90 nM)
How it was run: as §1

[5] = tested on: LXRb homodimer (NR concentration 270 nM)
How it was run: as §1

[6] = tested on: PPARa:RXRa (NR concentration 270 nM, RXRa partner concentration 90 nM)
How it was run: as §1

[7] = tested on: PPARg:RXRa (NR concentration 180 nM, RXRa partner concentration 90 nM)
How it was run: as §1

[8] = tested on: PPARg:RXRa 270nM:90nM, anti-RXR (NR concentration 270 nM, RXRa partner concentration 90 nM)
How it was run: as §1

[9] = tested on: PPARg:RXRa 30nM:10nM, anti-RXR (NR concentration 30 nM, RXRa partner concentration 10 nM)
How it was run: as §1

[10] = tested on: PPARg:RXRa 90nM:30nM, anti-RXR (NR concentration 90 nM, RXRa partner concentration 30 nM)
How it was run: as §1

[11] = tested on: PPARg:RXRa DBDmut IVT, anti-RXR (DBD mutation: RXRa K156A/R161A, NR concentration 270 nM, RXRa partner concentration 90 nM)
How it was run: as §1

[12] = tested on: PPARg:RXRa IVT, anti-PPARg (NR concentration 270 nM, RXRa partner concentration 90 nM)
How it was run: as §1

[13] = tested on: PPARg DBDmut:RXRa IVT, anti-PPARg (DBD mutation: PPARg1 K132A/R137A, NR concentration 270 nM, RXRa partner concentration 90 nM)
How it was run: as §1

[14] = tested on: PPARg DBDmut IVT, anti-PPARg (DBD mutation: PPARg1 K132A/R137A, NR concentration 270 nM)
How it was run: as §1

[15] = tested on: PPARg homodimer (NR concentration 180 nM)
How it was run: as §1

[16] = tested on: PXR:RXRa (NR concentration 270 nM, RXRa partner concentration 90 nM)
How it was run: as §1

[17] = tested on: PXR homodimer (NR concentration 270 nM)
How it was run: as §1

[18] = tested on: RARa:RXR (NR concentration 270 nM, RXRa partner concentration 90 nM)
How it was run: as §1

[19] = tested on: RARa homodimer (NR concentration 270 nM)
How it was run: as §1

[20] = tested on: RARb:RXRa (NR concentration 270 nM, RXRa partner concentration 90 nM)
How it was run: as §1

Sequence	PBM binding z-score [1]	PBM binding z-score [2]	PBM binding z-score [3]	PBM binding z-score [4]	PBM binding z-score [5]	PBM binding z-score [6]	PBM binding z-score [7]	PBM binding z-score [8]	PBM binding z-score [9]	PBM binding z-score [10]	PBM binding z-score [11]	PBM binding z-score [12]	PBM binding z-score [13]	PBM binding z-score [14]	PBM binding z-score [15]	PBM binding z-score [16]	PBM binding z-score [17]	PBM binding z-score [18]	PBM binding z-score [19]	PBM binding z-score [20]
TCTAGTAGTTGAAGGGCAACCGACGAGTCCGTTT	0.63	0.618	-0.0916	0.268	-0.134	0.455	-0.018	1.65	2.83	2.22	1.78	0.527	0.13	-0.187	0.499	0.507	0.346	-0.0241	0.58	1.4
GCAGACAGGTGAAACGCAGGTAACTCAAGGTGGC	-0.175	0.4	-0.42	-0.165	-1.28	0.892	0.604	-0.0904	-0.0664	-0.118	1.07	0.401	-0.233	-0.299	-0.279	-0.0534	-0.612	0.593	-0.358	0.608
CAGCCTAGGTCAGGGCCAGTATTGGAGGAACGTT	1.65	0.996	-0.403	0.567	-1.11	2.03	0.396	0.87	-0.497	0.402	1.37	1.29	-1.49	-1.57	0.568	0.0346	-0.593	1.02	-0.698	3.35
TCACGGAGGACACGAAGGTCAGAGCTTTCCAGAG	1.21	1.07	0.259	0.963	-1.12	1.99	0.712	1.52	2.16	1.87	1.52	0.826	-1.19	-0.604	1.45	1.98	1.22	2.3	0.266	3.44
GGAACGAGGGCAAAGTAGATAGCATCTGTCGACG	0.832	0.557	-0.498	0.289	-0.467	1.98	2.48	2.96	0.802	2.23	4.05	3.19	-0.596	-0.605	0.234	0.482	0.16	0.38	-0.526	2.15
GCTCGGAGGACAACGTCAGAGCTTTGTCCGTAGA	-0.816	-1.18	-1	-1.15	-1.11	-0.78	-0.651	-1.1	-1.29	-1.22	-0.91	-0.67	-2	-1.23	-2.11	-0.976	-1.16	-1.29	-1.57	0.852
ACTAGTTTGTCAGCTGAGGTCACACACAATTCGG	3.55	3.38	2.38	3.67	1.33	3.71	1.49	2.21	0.672	1.86	1.11	2.31	0.92	1.54	2.72	4.87	2.34	4.4	1.24	3.28
